Compound activity from PubChem BioAssay.
The list is not random: actives were taken first. Their share in the collection is about 27%.
CYP2C19 activ = increases human CYP2C19 enzyme activity; P33261; 96,000 tested, under 10 active; activation factor at 5 µM; recombinant CYP2C19, luciferin-H EGE luminescence; active compounds read high; 0 = fully inhibited enzyme, 1 = untreated enzyme;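 active means activation factor of at least 2 at 5 µM in the primary screen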
CYP2C9 act = activators of human CYP2C9. recombinant CYP2C9, luciferin-H conversion, luminescence; active compounds read high; factor 1 = untreated enzyme, 0 = blocked. P11712. AID 1024. activation factor at 5 µM. 1.4% of 96,000 active;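 active means activation factor of 2 or more for CYP2C9 at a 5 µM dose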
sEH inhibitor = inhibitors of human soluble epoxide hydrolase; inhibition, % at 2 µM; recombinant human sEH enzymatic activity assay; 0.34% of 91,000 active; P34913; in the data active means inhibition above about 80%
Target sequence (P34913 whole entry, looked up): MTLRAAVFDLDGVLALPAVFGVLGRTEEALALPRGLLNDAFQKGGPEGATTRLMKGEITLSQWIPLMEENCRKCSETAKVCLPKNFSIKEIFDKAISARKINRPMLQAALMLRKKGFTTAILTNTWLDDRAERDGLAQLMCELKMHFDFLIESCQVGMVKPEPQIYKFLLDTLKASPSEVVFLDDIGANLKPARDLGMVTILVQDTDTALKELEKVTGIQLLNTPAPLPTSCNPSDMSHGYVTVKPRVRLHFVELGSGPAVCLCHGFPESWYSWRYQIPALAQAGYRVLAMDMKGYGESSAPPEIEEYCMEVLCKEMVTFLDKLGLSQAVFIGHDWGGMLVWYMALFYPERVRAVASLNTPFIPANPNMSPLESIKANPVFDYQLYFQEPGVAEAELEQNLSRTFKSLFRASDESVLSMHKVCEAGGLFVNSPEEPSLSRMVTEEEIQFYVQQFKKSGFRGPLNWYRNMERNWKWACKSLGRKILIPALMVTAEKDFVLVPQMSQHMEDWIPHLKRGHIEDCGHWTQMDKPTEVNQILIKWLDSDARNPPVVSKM
sEH activator = increases human soluble epoxide hydrolase activity. P34913. purified human sEH enzymatic activity, activator screen. activation, % at 2 µM. 0.04% of 91,000 active. AID 717; in the data active means activation above about 37%
CYP2C9 inh = inhibitors of human CYP2C9; CYP2C9 Supersomes, luciferin-H conversion, luminescence; inhibition, % at 5 µM; P11712; 20% of 96,000 active; AID 777;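 active means blocking of liver enzyme CYP2C9 beyond about 50% at 5 µM, limit read from the data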
CYP2C19 inhib = human CYP2C19 inhibition; CYP2C19 Supersomes, luciferin-H EGE luminescence, 30 min; inhibition, % at 5 µM; 21% of 96,000 active; AID 778;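 active means CYP2C19 inhibition above a set limit at 5 µM in the primary screen, cut at about 50% in these data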
Large screens that a line does not name were inactive.

COc1ccc(-c2c3c(nc4sc5c(Cl)nc(C)nc5c24)CCC3)cc1	CYP2C9 inh 58
CC1CCCC(C)N1C(=O)CSc1nc(N)c(-c2ccccc2)c(=O)[nH]1 (stereo not drawn)	none
C=CCOC(=O)C1=C(C)Nc2nnnn2C1c1cccs1 (stereo not drawn)	none
CCc1ccc(C2C(C#N)=C(N)SC(N)=C2C#N)s1	CYP2C9 inh 76 (no result: sEH inhibitor, sEH activator)
Cc1ccc(N(Cc2ccccc2F)S(C)(=O)=O)cc1C	CYP2C9 inh 73, CYP2C19 inhib 98
COc1ccc(CN2CCC(C(=O)NCCc3ccc(OC)c(OC)c3)CC2)c(OC)c1	none
O=c1[nH]c2ccccc2c(=O)n1CCCO	none
O=C1c2ccccc2C(=O)N1CSc1nnc2c3ccccc3n(CCc3ccccc3)c2n1	none
Cc1cc2c(c(=O)n1Cc1ccc3c(c1)OCO3)C(c1cccnc1)C(C#N)=C(N)O2 (stereo not drawn)	CYP2C9 inh 52 (no result: sEH inhibitor, sEH activator)
C#CCN1C(=O)C(O)(CC(=O)c2ccc3c(c2)OCCO3)c2ccccc21 (stereo not drawn)	CYP2C19 inhib 76.7
CCCCN=CC1=C(O)C(C(=O)OC)C(C)(C)CC1=O (stereo not drawn)	none (no result: sEH inhibitor, sEH activator)
CCOc1ccc(CCNC(=O)c2cc3sccc3n2CC)cc1OCC	CYP2C19 inhib 51
Cc1nc2nc(SCC(=O)NCc3ccco3)nn2c(C)c1Cc1c(F)cccc1Cl	CYP2C9 inh 88.5 (no result: sEH inhibitor, sEH activator)
Cc1ccc(C)c2[nH]c(=O)c(CN(CCN3CCCC3)C(=O)Nc3cccc(Cl)c3)cc12	none
CC(C)(C)n1nnnc1CN1CCC(NC(=O)NC2CCCCC2)CC1	sEH inhibitor 96.8
COc1cc2c(cc1OC)C(c1cccc([N+](=O)[O-])c1)N(C(=O)c1ccc(F)cc1)CC2 (stereo not drawn)	CYP2C9 inh 65, CYP2C19 inhib 81
CN(CC(=O)NCc1ccco1)S(=O)(=O)c1ccc2c(c1)n(C)c(=O)c(=O)n2C	none (no result: sEH inhibitor, sEH activator)
Cc1ccc(/C=C/C(=O)c2ccc(C)cc2)cc1	none (no result: CYP2C19 activ, CYP2C9 act, CYP2C9 inh, CYP2C19 inhib)
Cc1ccc(Cl)cc1N1CCN(S(=O)(=O)c2ccc3c(c2)OCCO3)CC1	CYP2C9 inh 79.5
Cc1ccnc(N2C(=O)OC(C)(C)C2(C)O)c1 (stereo not drawn)	none (no result: sEH inhibitor, sEH activator)
C/C(CCc1ccc2c(c1)OCO2)=N\N=C(/N)SC1CC(=O)N(c2ccccc2F)C1=O (stereo not drawn)	CYP2C9 inh 74.4
Cc1nc2scc(-c3ccc(Cl)cc3)c2c(=O)o1	none
Cc1ccnc2c(N3C(=O)C4C5C=CC(C5)C4C3=O)cccc12 (stereo not drawn)	none
COC(=O)CSc1snnc1-c1ccc(F)cc1	CYP2C19 inhib 66.3
COc1cc(OC)cc(C(=O)N2CCN(c3ccccc3F)CC2)c1	CYP2C19 inhib 53
O=C(Cn1c(=O)oc2ccccc21)NC(=O)NCc1ccco1	CYP2C19 inhib 65
Nc1nc(C2CC2)c(Sc2sc(N)nc2C2CC2)s1	CYP2C19 inhib 62
O=C(Nc1cc2c3c(c1)C1CCCC1CN3CC1CCCC21)c1ccccc1 (stereo not drawn)	CYP2C9 inh 81
CCOc1cc(CNC(C)(C)CO)cc(Br)c1OCc1ccc(Cl)cc1Cl	none
COc1ccc(NC(=O)CSc2nc3c(cc2C#N)CN(C)CC3)cc1	CYP2C9 inh 65.8 (no result: sEH inhibitor, sEH activator)
Cc1cccc(CN2C(=O)N/C(=C/c3cc(C)n(-c4ccccn4)c3C)C2=O)c1	CYP2C9 inh 98
O=C(Nc1ccc2c(c1)OCO2)C1CCCN1C(=O)Nc1cccc(F)c1 (stereo not drawn)	CYP2C19 inhib 93 (no result: sEH inhibitor, sEH activator)
O=C(NCc1ccc(F)cc1)c1cc(-c2ccco2)on1	none
O=C(CN1CCN(S(=O)(=O)c2ccccc2)CC1)NC(=O)NCc1ccccc1	CYP2C9 inh 62
Cc1ccc(SC(CC(=O)c2ccc(C)cc2)C(=O)O)cc1 (stereo not drawn)	CYP2C9 inh 95
O=C1NC(c2ccccc2)=C(c2ccc3ccccc3n2)C(c2ccncc2)N1 (stereo not drawn)	CYP2C9 inh 89, CYP2C19 inhib 83
COC(=O)C1=C(C)N(Cc2cccnc2)C(=O)C1	none (no result: CYP2C19 activ, CYP2C9 act, CYP2C9 inh, CYP2C19 inhib)
Cc1cccc(C)c1NC(=O)CSc1nnc(CCCCCNC(=O)OC(C)(C)C)o1	CYP2C9 inh 73, CYP2C19 inhib 50
COc1ccccc1NC(=O)COc1ccc(CO)cc1Cl	CYP2C9 inh 92, CYP2C19 inhib 97
Cc1ccc(C)c(S(=O)(=O)N2CCN(CC(=O)N3CCc4ccccc4C3)CC2)c1	CYP2C9 act 3.4, CYP2C19 inhib 81
CC(Nc1nc(N2CCN(S(C)(=O)=O)CC2)nc2ccccc12)c1ccccc1 (stereo not drawn)	none (no result: CYP2C19 activ, CYP2C9 act, CYP2C9 inh, CYP2C19 inhib)
